Results on 7 compounds are retold here after PubChem BioAssay (Tox21).

Unmarked numbers belong to inactive results. Results filed as inconclusive are left out. Calls of active or inactive are those of the source. Unless noted, the call rests on the fitted dose curve; in most records, active means well fitted curve in the direction sought with a large enough effect in the repeat runs; inconclusive means weak or mixed curves; inactive means no such curve, though single readings can be large; an effect the other way counts as inactive or inconclusive.

Assay [1] concerns the target Thyrotropin receptor (Homo sapiens) (UniProt P16473). Description: qHTS assay to identify small molecule agonists of the thyroid stimulating hormone receptor (TSHR) signaling pathway (AID 1224843; calls by dose curve; further: nearly all actives have a fitted effect of over 45% in size). Put shortly: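 Steps: seed 800 TSHR-HEK293 cells per well; add test compound and hold 30 min at ambient temperature; dispense cAMP-d2 then anti-cAMP cryptate; incubate 1 h at ambient; measure fluorescence intensity.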
On the technique in general: In qHTS, concentration-response curves come from the screen itself.

The nature of assay [2]: qHTS assay to identify small molecule agonists of the hypoxia (HIF-1) signaling pathway - cell viability counter screen (AID 1224844; calls by dose curve; further: nearly all actives have a fitted effect of over 50% in size). Summed up: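 Multiplexed with the HRE beta-lactamase assay, this viability read used CellTiter-Glo luminescence (30 min, RT) on HRE-bla ME-180 cells treated 17 hrs with compounds in 0.5% dialyzed FBS medium.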
Assay [3] can be described thus: qHTS assay to identify small molecule agonists of H2AX - cell viability counter screen (AID 1224847; calls by dose curve; further: top concentration of the series differs between compounds; nearly all actives have a fitted effect of over 30% in size). Put shortly:
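Cytotoxicity counter screen in wild-type CHO-K1 cells: a 3 hr compound treatment at 37C across 15 concentrations, followed by CellTiter-Glo luminescence to gauge viable cells.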

Assay [4] can be described thus: qHTS RealTime-Glo MT Cell Viability Assay in HepG2 cells - 24 hour (AID 1224867). Further: nearly all actives have a fitted effect of over 50% in size. Summed up:
(§1)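 qHTS, HepG2, 600 cells/well, RealTime-Glo (NanoLuc + prosubstrate) added with cells; 5 h preincubation; DMSO compound addition; 37 C; luminescence at 0/8/16/24/32/40 h.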

Assay [5] is described as follows: qHTS RealTime-Glo MT Cell Viability Assay in HEK293 cells - 32 hour (AID 1224868). Further: top concentration of the series differs between compounds; nearly all actives have a fitted effect of over 50% in size. Summed up: (§2)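 Assay medium contained NanoLuc luciferase plus cell-permeant prosubstrate, added with HEK293 cells at 600 cells/well. After 5 h at 37 C/5% CO2 compounds were added; plates stayed at 37 C for 40 h with serial luminescence reads.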
Assay [6] in a line: A CellTox Green Cytotoxicity Assay to monitor cytotoxicity in HEK293 cells - 0 hour (AID 1224869). Further: nearly all actives have a fitted effect of over 50% in size. Summed up:
(§3)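 Seeding of HEK293 cells together with cytotoxicity dye preceded a 5 h incubation at 37 C/5% CO2. Test compounds in DMSO were then added and fluorescence monitored across 40 h.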

Assay [7] is described as follows: qHTS RealTime-Glo MT Cell Viability Assay in HepG2 cells - 40 hour (AID 1224870). Further: nearly all actives have a fitted effect of over 50% in size. Summed up:
(§4)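 HepG2 cells (600/well) mixed with RealTime-Glo MT reagent, settled 5 h at 37 C/5% CO2 before compound addition. Nonlytic NanoLuc luminescence from viable-cell prosubstrate reduction read repeatedly during 40 h treatment at 37 C.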

A short description of assay [8]: A CellTox Green Cytotoxicity Assay to monitor cytotoxicity in HEK293 cells - 40 hour (AID 1224871). Further: nearly all actives have a fitted effect of over 45% in size. Summed up:
as §3

Assay [9] in a line: qHTS RealTime-Glo MT Cell Viability Assay in HEK293 cells - 16 hour (AID 1224872). Summed up: as §2
Assay [10] in a line: qHTS RealTime-Glo MT Cell Viability Assay in HepG2 cells - 8 hour (AID 1224873). Further: nearly all actives have a fitted effect of over 55% in size. Summed up:
as §4

The nature of assay [11]: qHTS RealTime-Glo MT Cell Viability Assay in HEK293 cells - 40 hour (AID 1224874). Further: nearly all actives have a fitted effect of over 50% in size. The settings on record: RealTime-Glo luminescence; max response: active compounds read low. Put shortly:
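Tox21 screen in HEK293 using RealTime-Glo MT chemistry, with cells and reagent co-dispensed. Luminescence proportional to viable cell number was captured at intervals during 40 h compound exposure at 37 C.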

Assay [12] is described as follows: A CellTox Green Cytotoxicity Assay to monitor cytotoxicity in HEK293 cells - 24 hour (AID 1224875). Further: nearly all actives have a fitted effect of over 45% in size. Put shortly:
as §3

A short description of assay [13]: A CellTox Green Cytotoxicity Assay to monitor cytotoxicity in HepG2 cells - 16 hour (AID 1224876). Further: nearly all actives have a fitted effect of over 45% in size. Put shortly:
(§5)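 Nonlytic assay: viable cells exclude the dye, so fluorescence scales with cell death. HepG2 at 600 cells/well, compounds added after 5 h, signal read across 40 h.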

Assay [14] is described as follows: qHTS RealTime-Glo MT Cell Viability Assay in HepG2 cells - 32 hour (AID 1224877). Further: nearly all actives have a fitted effect of over 55% in size. Summed up:
as §1

The nature of assay [15]: A CellTox Green Cytotoxicity Assay to monitor cytotoxicity in HepG2 cells - 24 hour (AID 1224878). Further: nearly all actives have a fitted effect of over 45% in size. Put shortly:
as §5

Assay [16] is described as follows: A CellTox Green Cytotoxicity Assay to monitor cytotoxicity in HepG2 cells - 40 hour (AID 1224879). Further: nearly all actives have a fitted effect of over 40% in size. Further: potency means the concentration at half of the fitted maximal effect. Summed up:
as §5

Assay [17] is described as follows: qHTS assay to identify small molecule agonists of the hypoxia (HIF-1) signaling pathway (AID 1224846; active means well fitted activation curve with a large enough effect in the signal ratio in the repeat runs, not every such curve was filed as active; the % refers to the signal ratio). Put shortly: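 Hypoxia-pathway activation was scored as increased beta-lactamase from an HRE-controlled reporter in ME-180 cells; plated at 2,000 cells per well with 0.5% dialyzed FBS, they were exposed 17 hrs to compounds and then given CCF4-AM.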
Assay [18] can be described thus: qHTS assay to identify small molecule antagonists of the estrogen related receptor (ERR) signaling pathway from Tox21 library (AID 1224848). Further: nearly all actives have a fitted effect of over 50% in size. Put shortly:
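Luminescent reporter read-out (ONE-Glo) from NTP's ERR cell line after 18 h treatment at 37 C with DMSO-dissolved Tox21 compounds; cells pre-plated 6 h beforehand at 2,000 per well.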

Assay [19] in a line: qHTS assay to identify small molecule agonists of the estrogen related receptor (ERR) signaling pathway from Tox21 library (AID 1224849; calls by dose curve; further: nearly all actives have a fitted effect of over 15% in size). To be noted: ERR reporter cell line, ONE-Glo luciferase, 18 h; at 92.4 µM (top of the series) unless noted. Put shortly: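 Six hours post-seeding at 37 C/5% CO2, ERR cells receive DMSO-solubilised compounds; after 18 h at 37 C, ONE-Glo reagent is applied and luminescence recorded.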
On the % scale 0 is the no-effect control and ±100 the full control effect.

Chain of Thyrotropin receptor (Homo sapiens) (P16473 whole entry, looked up): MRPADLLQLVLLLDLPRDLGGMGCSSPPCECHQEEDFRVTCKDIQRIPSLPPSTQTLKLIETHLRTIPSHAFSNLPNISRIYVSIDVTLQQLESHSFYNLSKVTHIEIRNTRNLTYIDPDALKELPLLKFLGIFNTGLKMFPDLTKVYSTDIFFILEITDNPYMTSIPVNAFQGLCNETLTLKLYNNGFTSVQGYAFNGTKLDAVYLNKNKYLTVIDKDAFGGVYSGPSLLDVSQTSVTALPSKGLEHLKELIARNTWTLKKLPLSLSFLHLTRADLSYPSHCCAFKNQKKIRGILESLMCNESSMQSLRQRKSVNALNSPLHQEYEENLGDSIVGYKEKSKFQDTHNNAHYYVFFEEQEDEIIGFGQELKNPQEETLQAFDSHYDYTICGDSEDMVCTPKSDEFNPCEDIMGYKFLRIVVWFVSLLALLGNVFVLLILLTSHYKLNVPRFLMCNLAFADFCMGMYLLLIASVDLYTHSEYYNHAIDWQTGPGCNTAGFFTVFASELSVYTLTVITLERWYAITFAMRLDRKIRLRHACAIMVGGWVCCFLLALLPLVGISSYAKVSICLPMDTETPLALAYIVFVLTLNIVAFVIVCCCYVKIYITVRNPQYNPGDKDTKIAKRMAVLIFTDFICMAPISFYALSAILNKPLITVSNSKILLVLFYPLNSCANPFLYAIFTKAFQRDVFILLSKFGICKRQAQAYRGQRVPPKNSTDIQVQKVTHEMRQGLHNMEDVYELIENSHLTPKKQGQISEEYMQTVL

As to `Cc1cc(NC(=O)C2=C(O)c3ccccc3S(=O)(=O)N2C)no1`, the Potency result in assay [1], in [3], in [5], in [8], in assay [9] and in assay [16] was “inactive” in each case. Further, the compound was classed as inactive in [2], in [4], in assay [6], in [7], in [10] and in [12]. For the same compound, the call in assay [13], in assay [14] and in [15] was inactive. For the same compound, in assay [11], the max response is 4.93%.

For the compound `CC1=C(C(=O)O)N2C(=O)[C@@H](NC(=O)[C@H](N)c3ccc(O)cc3)[C@H]2SC1`, the Potency entry in assay [1], in [3], in assay [5], in assay [8], in assay [9] and in [16] was “inactive” in each case. Besides, the outcome in assay [2], in assay [4], in assay [6], in assay [7], in assay [10] and in [12] was inactive. Moreover, the compound was classed as inactive in assay [13] and in [14]. The max response in assay [11] is 13.3%.

Consider `Cc1ccccc1C(=O)Nc1ccc(C(=O)N2CCCC(N(C)C)c3ccccc32)cc1` (centres undefined), for which the Potency entry in assay [1], in assay [3], in assay [8] and in [9] was “inactive” each time. Moreover, the outcome in assay [2], in [17], in assay [4], in assay [6], in assay [7] and in assay [10] was inactive. Also, the outcome in assay [12], in assay [13] and in [14] was inactive. Further, in assay [16], the Potency was 6.74 µM (active).

For `Cc1cc2cc3c(C)cc(=O)oc3c(C)c2o1`, the Potency result in assay [1], in assay [3], in assay [18], in assay [5], in assay [8] and in [9] was “inactive” throughout. Besides, in [16], the Potency result is “inactive”. Also, the result in assay [2], in assay [4], in assay [6], in assay [7], in assay [10] and in [12] was inactive. In addition, the call in assay [13], in assay [14] and in assay [15] was inactive. In addition, the activity change, positive = activation in [19] is 7.29% [at 42.5 µM]. The max response in [11] is -18.2%.

As to `CN1CCN(CC(=O)N2c3ccccc3C(=O)Nc3cccnc32)CC1`, the activation in [1] was 3.54% [at 8.39 µM]. Further, the activity change, negative = cytotoxicity was 0.9% [at 6.97 µM] in [2], -0.342% [at 14 µM] in [3], 0.294% [at 6.97 µM] in assay [4] and 13.3% [at 6.97 µM] in assay [9]. Moreover, the activity, negative = inhibition in assay [18] is 0.334% [at 8.39 µM]. Besides, in [19], the activity change, positive = activation was -0.263% [at 8.39 µM]. Besides, the activity change, negative = cytotoxic was 5.96% [at 6.97 µM] in assay [5], 3.53% [at 6.97 µM] in [7] and 1.53% [at 6.97 µM] in assay [14]. Moreover, the cytotoxicity in assay [6] was 1.41% [at 6.97 µM]; in assay [15], -12.6% [at 6.97 µM]. For the same compound, the cytotoxicity increase in assay [8] was -2.67% [at 6.97 µM]; in [13], -11.9% [at 6.97 µM]; in [16] it was -15.8% [at 6.97 µM]. Further, the viability change, negative = cytotoxic in assay [10] was 0.562% [at 6.97 µM]. The max response in assay [11] is 6.66%. Further, the activity change in [12] is -2.09% [at 6.97 µM].

Consider `CC1(CO)CN(c2ccccc2)NC1=O` (centres undefined), for which the Potency entry in assay [1], in assay [3], in assay [5], in assay [8], in [9] and in [16] was “inactive” in each case. Also, the result in [2], in assay [17], in assay [4], in assay [6], in [7] and in assay [10] was inactive. Moreover, the call in assay [12], in assay [13], in assay [14] and in [15] was inactive. For the same compound, the max response in assay [11] was -10.7%.

Consider `CCCCNC1CC(C)(C)NC(C)(C)C1`, for which the Potency result in assay [1], in assay [18], in assay [5], in [8], in assay [9] and in assay [16] was “inactive” in each case. For the same compound, the compound was called inactive in [2], in [17], in [6], in assay [10], in assay [12] and in assay [13]. In addition, the outcome in assay [14] and in [15] was inactive. In assay [19], the activity change, positive = activation is 8.08%. For the same compound, the max response in assay [11] is 10.4%.
